Records with an inconclusive call do not appear. Where a call stands in place of a potency, no number is given. A number with no mark means an inactive call. Activity calls are given as the source filed them. The call rests on the fitted dose curve; in most records, active means well fitted inhibition curve with a large enough effect; inconclusive means small, poorly fitted or top-dose-only effect; inactive means flat fitted curve, though single readings scatter.
Columns and labels:
[1] = qHTS profiling for inhibitors of Plasmodium falciparum proliferation (AID 504749); on all read-outs here: nearly all actives have a fitted effect of over 60% in size; conditions: P. falciparum in erythrocytes, SYBR Green DNA, 72 h; for activity, negative = inhibition: at 28.7 µM (top of the series)
How it was run: (§1)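 SYBR Green fluorescence (ex 485 nm, em 535 nm) reports parasite DNA after 72 h compound exposure of infected red cells at 0.3% parasitemia, 2.5% hematocrit; signal normalized to 0.29 uM artemisinin and vehicle wells.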

3D7 = experiment: as above; conditions: P. falciparum in erythrocytes, SYBR Green DNA, 72 h; series mostly up to 28.7 µM
How it was run: as §1

7G8 = experiment: as above; conditions: P. falciparum in erythrocytes, SYBR Green DNA, 72 h; series mostly up to 28.7 µM
How it was run: as §1

AA1029 = experiment: as above; conditions: P. falciparum in erythrocytes, SYBR Green DNA, 72 h; series mostly up to 28.7 µM
How it was run: as §1

AS120 = experiment: as above; conditions: P. falciparum in erythrocytes, SYBR Green DNA, 72 h; series mostly up to 28.7 µM
How it was run: as §1

ATS189 = experiment: as above; conditions: P. falciparum in erythrocytes, SYBR Green DNA, 72 h; series mostly up to 28.7 µM
How it was run: as §1

ATS95 = experiment: as above; conditions: P. falciparum in erythrocytes, SYBR Green DNA, 72 h; series mostly up to 28.7 µM
How it was run: as §1

C2A = experiment: as above; conditions: P. falciparum in erythrocytes, SYBR Green DNA, 72 h; series mostly up to 28.7 µM
How it was run: as §1

CP185 = experiment: as above; conditions: P. falciparum in erythrocytes, SYBR Green DNA, 72 h; series mostly up to 28.7 µM
How it was run: as §1

CP191 = experiment: as above; conditions: P. falciparum in erythrocytes, SYBR Green DNA, 72 h; series mostly up to 28.7 µM
How it was run: as §1

CP192 = experiment: as above; conditions: P. falciparum in erythrocytes, SYBR Green DNA, 72 h; series mostly up to 28.7 µM
How it was run: as §1

CP194 = experiment: as above; conditions: P. falciparum in erythrocytes, SYBR Green DNA, 72 h; series mostly up to 28.7 µM
How it was run: as §1

CP201 = experiment: as above; conditions: P. falciparum in erythrocytes, SYBR Green DNA, 72 h; series mostly up to 28.7 µM
How it was run: as §1

CP203 = experiment: as above; conditions: P. falciparum in erythrocytes, SYBR Green DNA, 72 h; series mostly up to 28.7 µM
How it was run: as §1

CP211 = experiment: as above; conditions: P. falciparum in erythrocytes, SYBR Green DNA, 72 h; series mostly up to 28.7 µM
How it was run: as §1

CP215 = experiment: as above; conditions: P. falciparum in erythrocytes, SYBR Green DNA, 72 h; series mostly up to 28.7 µM
How it was run: as §1

CP217 = experiment: as above; conditions: P. falciparum in erythrocytes, SYBR Green DNA, 72 h; series mostly up to 28.7 µM
How it was run: as §1

CP237 = experiment: as above; conditions: P. falciparum in erythrocytes, SYBR Green DNA, 72 h; series mostly up to 28.7 µM
How it was run: as §1

CP238 = experiment: as above; conditions: P. falciparum in erythrocytes, SYBR Green DNA, 72 h; series mostly up to 28.7 µM
How it was run: as §1
Potency means the concentration at half of the fitted maximal effect.

Nc1nc(-c2ccccc2)c(Br)c(=O)[nH]1
activity, negative = inhibition ([1]; parasite line A): -7.1%
activity, negative = inhibition ([1]; parasite line B): 1.53%
Potency (3D7): inactive
Potency (7G8): inactive
Potency (AA1029): inactive
Potency (AS120): inactive
Potency (ATS189): inactive
Potency (ATS95): inactive
Potency (C2A): inactive
Potency (CP185): inactive
Potency (CP191): inactive
Potency (CP192): inactive
Potency (CP194): inactive
Potency (CP201): inactive
Potency (CP203): inactive
Potency (CP211): inactive
Potency (CP215): inactive
Potency (CP217): inactive
Potency (CP237): inactive
Potency (CP238): inactive

CCN(CC)CCNC(=O)c1cc(Br)c(N)cc1OC
activity, negative = inhibition ([1]; parasite line A): 1.38%
activity, negative = inhibition ([1]; parasite line B): 3.74%
Potency (3D7): inactive
Potency (7G8): inactive
Potency (AA1029): inactive
Potency (AS120): inactive
Potency (ATS189): inactive
Potency (ATS95): inactive
Potency (C2A): inactive
Potency (CP185): inactive
Potency (CP191): inactive
Potency (CP192): inactive
Potency (CP194): inactive
Potency (CP201): inactive
Potency (CP203): inactive
Potency (CP211): inactive
Potency (CP215): inactive
Potency (CP217): inactive
Potency (CP237): inactive
Potency (CP238): inactive

O=C(c1ccc(F)cc1)C1CCN(CCn2c(=S)[nH]c3ccccc3c2=O)CC1
Potency ([1]; parasite line A): 5010 nM (active)
Potency ([1]; parasite line B): 10000 nM (active)
Potency (3D7): 11200 nM (active)
Potency (7G8): 2240 nM (active)
Potency (AA1029): 4470 nM (active)
Potency (AS120): 2820 nM (active)
Potency (ATS189): 6310 nM (active)
Potency (ATS95): 5010 nM (active)
Potency (C2A): 10000 nM (active)
Potency (CP185): 7940 nM (active)
Potency (CP191): 11200 nM (active)
Potency (CP192): 6750 nM (active)
Potency (CP194): 7570 nM (active)
Potency (CP201): 7570 nM (active)
Potency (CP203): 6010 nM (active)
Potency (CP211): 6010 nM (active)
Potency (CP215): 5360 nM (active)
Potency (CP217): 5010 nM (active)
Potency (CP237): 5010 nM (active)
Potency (CP238): 7940 nM (active)

O=C(O)C(Cc1cc(I)c(O)c(I)c1)c1ccccc1 (stereo not given)
activity, negative = inhibition ([1]; parasite line A): -3.64%
activity, negative = inhibition ([1]; parasite line B): 7.72%
Potency (3D7): inactive
Potency (7G8): inactive
Potency (AA1029): inactive
Potency (AS120): inactive
Potency (ATS189): inactive
Potency (ATS95): inactive
Potency (C2A): inactive
Potency (CP185): inactive
Potency (CP191): inactive
Potency (CP192): inactive
Potency (CP194): inactive
Potency (CP201): inactive
Potency (CP203): inactive
Potency (CP211): inactive
Potency (CP215): inactive
Potency (CP217): inactive
Potency (CP237): inactive
Potency (CP238): inactive

O[C@@H](c1cc(C(F)(F)F)nc2c(C(F)(F)F)cccc12)[C@H]1CCCCN1
Potency ([1]; parasite line A): 31.6 nM (active)
Potency ([1]; parasite line B): 12.6 nM (active)
Potency (3D7): 35.5 nM (active)
Potency (7G8): 7.9 nM (active)
Potency (AA1029): 11.2 nM (active)
Potency (AS120): 20 nM (active)
Potency (ATS189): 28.2 nM (active)
Potency (ATS95): 28.2 nM (active)
Potency (C2A): 70.8 nM (active)
Potency (CP185): 79.4 nM (active)
Potency (CP191): 50.1 nM (active)
Potency (CP192): 120 nM (active)
Potency (CP194): 213 nM (active)
Potency (CP201): 379 nM (active)
Potency (CP203): 84.9 nM (active)
Potency (CP211): 213 nM (active)
Potency (CP215): 95.3 nM (active)
Potency (CP217): 39.8 nM (active)
Potency (CP237): 25.1 nM (active)
Potency (CP238): 44.7 nM (active)

NC(N)=NCc1cccc(I)c1
activity, negative = inhibition ([1]; parasite line A): -25.5%
activity, negative = inhibition ([1]; parasite line B): -23.4%
Potency (3D7): inactive
Potency (7G8): inactive
Potency (AA1029): inactive
Potency (AS120): inactive
Potency (ATS189): inactive
Potency (ATS95): inactive
Potency (C2A): inactive
Potency (CP185): inactive
Potency (CP191): inactive
Potency (CP192): inactive
Potency (CP194): inactive
Potency (CP201): inactive
Potency (CP203): inactive
Potency (CP211): inactive
Potency (CP215): inactive
Potency (CP217): inactive
Potency (CP237): inactive
Potency (CP238): inactive
